Screening data from PubChem BioAssay.
SW480 rerep = DNA re-replication induction in SW480 cells. AID 624297. Potency, µM (titrated, usually from 46.1 µM), for the others: at the highest dose re-replication activation, usual class: activators. 340,000 tested, 1.8% active. SW480 DNA re-replication, Hoechst DNA content imaging, 48 h; further: potency means the concentration at half of the fitted maximal effect; % of control where 0% means no effect; nearly all actives have a fitted effect of over 55% in size
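Image-based DNA-content assay: after two days of treatment, nuclei were labelled with the DNA dye Hoechst and imaged, and hits were compounds raising the count of nuclei showing high fluorescence intensity.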
TDP1 cell noCPT = qHTS for Inhibitors of human tyrosyl-DNA phosphodiesterase 1 (TDP1): qHTS in cells in absence of CPT | DT40 Tdp1-/- hTDP1 cells, no CPT, ATP luminescence, 48 h | Potency, µM (series often up to 46.2 µM), for inactives: top-dose activity change, negative = growth inhibition, most hits filed as inhibitors | 420,000 tested, 15% active | AID 686978, 2013; further: potency means the concentration at half of the fitted maximal effect; on the % scale 0 is the no-effect control and ±100 the full control effect; nearly all actives have a fitted effect of over 55% in size
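No-CPT arm: Tdp1-/-;hTDP1 DT40 cells (400/well) plus compounds, incubated ≥48 hr at 37 °C. Readout CellTiter-Glo luminescence.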
TDP1 cell CPT = growth inhibition of DT40 Tdp1-/-;hTDP1 cells with camptothecin (screen for TDP1 inhibitors); Potency, µM (titrated, usually from 46.2 µM), for inactives: at the top dose activity change, negative = growth inhibition, most hits filed as inhibitors; AID 686979; chicken DT40 Tdp1-/-;hTDP1 cells + 20 nM CPT, ATP luminescence, 48 h; 420,000 tested, 12% active; further: potency means the concentration at half of the fitted maximal effect; on the % scale 0 is the no-effect control and ±100 the full control effect; nearly all actives have a fitted effect of over 55% in size
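Chicken DT40 Tdp1-/- cells complemented with human TDP1, 400 cells/well, exposed to compounds plus 20 nM camptothecin for at least 48 h at 37 C; viability read as ATP content by CellTiter-Glo luminescence.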
MCF10A rereplic = induces DNA re-replication in MCF 10a normal breast cells; 350,000 tested, 2.9% active; Potency, µM (top dose mostly 46.1 µM), without a hit: at the highest dose activity, positive = re-replication, usual class: activators; MCF 10A DNA re-replication, Hoechst nuclear intensity, 48 h; further: potency means the concentration at half of the fitted maximal effect; % of control where 0% means no effect; nearly all actives have a fitted effect of over 50% in size
IL1B secr inh = inhibitors of inflammasome signaling (IL-1 beta secretion). THP-1 LPS/ATP IL-1B secretion, AlphaLISA, 16 h; hits give low values. activity change, % at 57.5 µM. 360,000 tested, 4.7% active. AID 743279; in the data active means activity change below about -50%; inconclusive means mostly about -30% to -49%; further: on the % scale 0 is the no-effect control and ±100 the full control effect
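Secreted IL-1B measured by AlphaLISA bead assay after 16 h compound exposure of THP-1 cells; compounds (final up to 57.5 uM) added 1 h before LPS (250 ng/mL) and ATP (1.25 mM) stimulation; lower signal means less secretion.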
BCR signal inh = inhibitors of chronic active B-cell receptor signaling; ABC-DLBCL IkBa-CBG/CBR reporter, luminescence ratio, 4 h; Potency, µM (doses to about 46.1 µM), for inactives: top-dose activity change, negative = inhibition, hits mostly inhibitors; 340,000 tested, 0.05% active; AID 493014; active means well fitted inhibition curve with a large enough effect in the signal ratio, with a control signal flat, not every such curve was filed as active; inconclusive means small, poorly fitted or top-dose-only effect, or effect the other way, or a change in a side signal; the % refers to the signal ratio;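 further: potency means the concentration at half of the fitted maximal effect; plate controls were basal doxycycline-induced cells for no effect and cells given 10 µM MG132 for full effect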
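Cell line TMD8 (human ABC DLBCL), stably expressing tet-inducible CBG68-IkBa fusion and CBR; IMDM/0.5% FBS; cpd up to 46 uM; dox induction, 4 h, 37C/5% CO2; dual luminescence; green/red ratio; MG132 control.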
* hit, by the source's call; u = inconclusive; x = no result shown; [ ] = dose if it differs, or a comment. Compounds with a hit are over-represented: about 19% of the library has one in this group of screens. Unless noted, the call rests on the fitted dose curve; in most records, active means well fitted curve in the direction sought with a large enough effect; inconclusive means small, poorly fitted or top-dose-only effect, or another doubt; inactive means no such curve, though single readings can be large; an effect the other way counts as inactive or inconclusive.

SMILES | SW480 rerep | TDP1 cell noCPT | TDP1 cell CPT | MCF10A rereplic | IL1B secr inh | BCR signal inh
CCOc1ccc(NS(=O)(=O)c2ccc3c(c2)CCN3C(=O)C2CCC2)cc1 | -2% | u | u | 4% | 17 | u
O=S(=O)(Cc1ccccc1)c1ccccc1-c1nnc(-c2ccccc2)o1 | -5% | 16µM* | 16µM* | 1% | -8 | 3%
CCOC(=O)c1c(Nc2ccccc2)sc(/C=C2\C=Nc3ccccc32)c1O | -5% | u | 21µM* | 25% | 10 | u
CCN(CC)S(=O)(=O)c1ccc(N2CCCC2)c(C(=O)OCC(=O)Nc2cc(C)on2)c1 | 7% | u | -14% | 10% | u | u
O=C(Oc1c(Cl)cc(Cl)c2cccnc12)c1cccs1 | u | u | 16µM* | 6.5µM* | 48 | 23µM*
Cc1ccnc(NC(=O)c2ccccc2[N+](=O)[O-])c1 | -1% | -2% | -23% | 9% | 0 | u
COc1ccc(N2CCc3c(C)nc4c(OC)cccc4c32)cc1 | u | 2.9µM* | 4.6µM* | u | -96* | 3%
CC(=O)Nc1nonc1-c1nnc(SCC(=O)Nc2ccccc2)n1-c1ccccc1 | x | -26% | -2% | x | x | x
O=C(c1noc2c1CCCC2)N1CCN(C(c2ccccc2)c2ccccc2)CC1 | x | x | x | x | x | -22%
Cc1ccc(N=C2C(=O)Nc3ccc(Br)cc32)cc1 | u | 12µM* | 18µM* | u | 65 | u
O=C(/C=C/c1cccc(Cl)c1)NCc1ccccc1 | -2% | -5% | 13% | -2% | 11 | 0%
Cc1ccc(N=C2C(=O)Nc3c(C)cccc32)cc1 | -2% | -22% | -5% | -9% | 24 | -10%
N#CC(C#N)=C(Nc1ccc(F)cc1)SCc1cccc(Br)c1 | u | 2.3µM* | 2.9µM* | 3.3µM* | -96* | u
Cc1ccc(S(=O)(=O)Nc2cccc(C(=O)N3CCC(C(N)=O)CC3)c2)cc1 | -1% | -6% | -13% | -2% | 26 | -1%
CN(C(=O)c1ccc(NC(=O)Cc2ccc(NC(=O)C3CCN(C(=O)C4CCCC4)CC3)cc2)cc1)C1CC1 | -26% | u | u | 3% | -71* | -1%
Cc1ccc(S(=O)(=O)N2CCN(C(=O)CCOc3ccccc3C)CC2)cc1C | 13% | u | u | 13% | -5 | 5%
CCOC(=O)C1=C(C)NC(SC)=NC1c1ccc(OC)cc1 (configuration not stated) | -2% | -20% | -1% | 16% | -50* | 0%
COc1cccc(C(=O)N2CCN(Cc3ccccc3C(F)(F)F)CC2)c1 | 12% | u | u | 0% | -4 | -8%
Cc1cn(CC(=O)NCc2nc3ccccc3[nH]2)c(=O)[nH]c1=O | x | 1% | -9% | x | 20 | x
NC1CCN(c2nc3c(cc2F)c(=O)c(C(=O)O)cn3-c2ccc(F)cc2F)C1 (configuration not stated) | u | 8.2µM* | 16µM* | -2% | -25 | x
COc1cc2oc(=O)cc(-c3ccc(-c4ccc(CO)cc4)cc3)c2c(OC)c1OC | -12% | 18µM* | 21µM* | u | 6 | -12%
CC(C)(C)c1ccc(NC(=O)c2cc(C3CCCN(C(=O)CCc4ccccc4)C3)on2)cc1 (configuration not stated) | x | 12µM* | 8.2µM* | x | 0 | x
Cc1cccc(NC(=O)CN(C)C(=O)C2CC2)c1C | -4% | -6% | -5% | -6% | -1 | u
O=C(NN1C(=O)/C(=C/c2cccnc2)SC1=S)C(c1ccccc1)c1ccccc1 | 8% | u | u | 13µM* | 5 | 9%
O=C(COC(=O)C1CC(=O)N(Cc2ccco2)C1)Nc1nc(-c2ccc(F)cc2)cs1 (configuration not stated) | u | -6% | u | -4% | 9 | 8%
SMILES | SW480 rerep | TDP1 cell noCPT | TDP1 cell CPT | MCF10A rereplic | IL1B secr inh | BCR signal inh
CCOc1ccc(-n2c(=O)c3c(C)c(C)sc3n(CC(=O)C(C)(C)C)c2=O)cc1 | x | 23µM* | u | x | x | x
COc1cc(C(C(=O)NC2CCCCC2)N(Cc2cccs2)C(=O)Cc2c[nH]c3ccccc23)cc(OC)c1OC (configuration not stated) | -8% | 21µM* | 23µM* | 7% | -23 | u
CC(NC(=O)c1cc(F)c(F)cc1Cl)C1CC2CCC1C2 (configuration not stated) | -7% | u | -24% | 14% | 2 | 5%
CCn1c(SCc2c(F)cccc2Cl)nnc1-c1ccco1 | -5% | 18µM* | u | 17% | u | -2%
COC(=O)c1scc(C)c1S(=O)(=O)Nc1ccc(C)cc1 | u | u | -23% | u | x | -12%
CN(C)C(=O)CCc1ccc2c3c([nH]c2c1)[C@]1(CCC2CCCC2)[C@@H](C(=O)N2CCOCC2)C[C@H](CC(=O)NCc2cccc(C(F)(F)F)c2)C(=O)N1CC3 | 7% | 15µM* | 21µM* | u | -56* | 1%
CCN1CCCC1CNC(=O)c1cnn(-c2nccc(-c3cc4ccccc4o3)n2)c1C (configuration not stated) | x | u | -8%[9.04 µM] | x | x | x
Cn1c(=O)c2cc(C(=O)NCCCN3CCN(c4ccc(F)cc4)CC3)sc2c2ccccc21 | x | 2.9µM* | u | x | x | x
COc1ccc(/C=C/C(=O)NC2CCCCCCC2)cc1S(=O)(=O)N1CCOCC1 | x | 21µM* | 21µM* | u | 0 | u
COc1cccc(C(=O)OCCN2CCOCC2)c1 | 1% | -7% | -13% | 1% | 2 | 1%
O=C(C1CCC(=O)N(C2CCCCCC2)C1)N1CCN(c2ccccc2Cl)CC1 (configuration not stated) | -7% | 21µM* | u | 14% | 13 | -3%
O=C(Nc1ccc(CN2CCOCC2)cc1)c1ccc(Br)o1 | u | -16% | 21% | 2% | -7 | -1%
CC1CCCC(NC(=O)COC(=O)c2cc3ccccc3oc2=O)C1C (configuration not stated) | -2% | 1% | u | 1% | 5 | -6%
O/N=C\c1ccccc1Oc1ccc(F)cc1 | -3% | -24% | 3% | 6% | -1 | u
